Usually inhibition stands for the relative decrease from the control value, in per cent.

Several values for one entry are separate records, joined by “and”; a condition that tells them apart may be missing. Equal values may be shown once. Among all 300,000 compounds or so, about 3,300 (1.1%) were called active. Not shown: some 6% with an inconclusive outcome. The entries come from a sample that favours actives as a whole. Unmarked numbers belong to inactive results.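 How the source made its calls: active means more than half of the replicate wells show a fall in the fluorescence ratio signal beyond about 16% (limit read from the data, passing the limit was not always enough); inconclusive means exactly half of the replicate wells pass the set limit; inactive means fewer than half of replicates pass the limit.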

The assay concerns Ran GTPase (GTP-bound) - importin-beta complex. As to the kind of experiment: inhibitors of RanGTP-importin-beta interaction, primary screen, biochemical, FRET, CFP-Ran, YFP-importin-beta, homogeneous (AID 2216).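 Further: 0% = DMSO wells and 100% = Ran loaded with GDP instead of GTP.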 As to conditions: cell-free CFP-Ran/YFP-importin-beta FRET ratio; stronger effect = higher value; concentration not given here.
On to `CCCn1nc(NS(=O)(=O)c2ccccc2)c2cc3cc(C)ccc3nc21`, for which the inhibition is -1.51%.
As for `Cc1ccc(NC(=S)NCCN2CCOCC2)cc1`, the inhibition is 18% (active).
The figure for `Cc1nc2ccccc2c2oc(C(=O)NCC3CCCO3)cc12` (stereo not given) is 4.76%; for `O=C(COC(=O)c1cnccn1)Nc1ccc(Cl)cc1C(F)(F)F` it is 1.07%.
In the case of `O=C(NCc1cccnc1)c1cc(S(=O)(=O)N2CCOCC2)c(Cl)cc1Cl`, the inhibition was -0.678%.
On to `Cc1cccc(NC(=O)c2ccc(S(=O)(=O)N(C)CC3CCCO3)cc2)c1C` (stereo not given), for which the inhibition was -0.172%.
The figure for `CC1CN(c2cc(=O)n(-c3cccc(Br)c3)c(=O)[nH]2)CC(C)O1` (stereo not given) is 39.6% (active); for `CCC(C(=O)N1CCOCC1)n1c(C(=O)OC)cc2occc21` (stereo not given) it is -3.41%.
The figure for `CN(C)CCCNC(=O)c1ccc2[nH]c3ccccc3c2c1` is -2.02%; for `O=C(/C(=C/c1cccc(Cl)c1)c1nc2ccccc2[nH]1)c1ccccc1` it is 2.15%.
For the compound `CCCCc1ccc(NC(=S)NCCCN2CCOCC2)cc1`, the inhibition is 1.19%.
Take `O=C(NC1CCCCC1)c1ccc(-c2ccc(Cl)cc2)o1`: the inhibition was 8.43%.
For the compound `CCN(CC)C(=O)c1sc(NC(=O)c2ccco2)c(C#N)c1C`, the inhibition is 5.09%.
With `CCOc1ccc(CCNC(=O)COC(=O)c2c(OC)cccc2OC)cc1OCC`, the inhibition is 1.08%.
For the compound `CCOc1ccc(C2C(C#N)=C(N)N(N(C)C)C3=C2C(=O)CCC3)cc1` (stereo not given), the inhibition was -2.69%.
The figure for `COC(=O)Cc1cc(=O)n(-c2nc3ccccc3s2)[nH]1` is 18.9% (active); for `CCN1CCN(c2ccc(S(=O)(=O)N3CCCCC3)cc2NC(=O)Cc2c(Cl)cccc2Cl)CC1` it is 1.25%.
`CCOC(=O)c1c(C)oc2cc(Br)c(OCC(N)=O)cc12`: the inhibition was 19% (active).
The figure for `CC1CN(c2cc(=O)n(Cc3ccc(F)cc3)c(=O)[nH]2)CC(C)O1` (stereo not given) is 8.41%; for `Cn1c(NC(=O)c2ccccc2)nc2ccccc21` it is 5.33%.
Take `CCOC(=O)c1cccc(NC(=O)CN2C(=O)C3CC=CCC3C2=O)c1` (stereo not given): the inhibition was 3.31%.
The figure for `CC1(C)CC(=O)C=C(Nc2ccccc2)C1` is 11.7%; for `COc1ccc(CCNC(=O)c2ccccc2OCc2ccccc2)cc1` it is 2.59%.
As to `O=C(Nc1cccc(NC(=O)c2ccccc2[N+](=O)[O-])c1)c1ccccc1Cl`, the inhibition is 1.99%.
`CSc1nsc(NC(=O)Nc2ccccc2)n1`: the inhibition is 1.6%.
For the compound `CCOc1ccc(S(=O)(=O)NCCSc2ccccc2)cc1`, the inhibition is -0.375%.
`N#Cc1c(N)sc2c1CCN(C(=O)OCc1ccccc1)C2`: the inhibition is 8.85%.
Regarding `CCOc1ccc(NS(=O)(=O)c2ccc(C(=O)NCC(c3ccccc3OC)N3CCCC3)cc2)cc1` (stereo not given), the inhibition was -3.36%.
The figure for `O=C(NCCC1CCCCN1S(=O)(=O)c1ccccc1)C(=O)NCC1CCCO1` (stereo not given) is 1.16%; for `Cc1cc(O)ccc1NC1=CC(=O)CC(C)(C)C1` it is 18.8% (active); for `COc1ccccc1C(=O)NCCC(=O)NCC(c1ccco1)N1CCCCC1` (stereo not given) it is 2.56%.
The figure for `NC(=O)c1cc2ccccc2o/c1=N/NC(=O)c1cccc(F)c1` is -7.02%; for `COc1ccc(C)cc1NC(=O)CSc1ccc(Cl)cc1` it is 27.5% (active); for `COc1ccc(-c2cc(C(=O)Nc3ccccc3O)c3ccccc3n2)cc1` it is 5.76%.
Regarding `CCCc1ccc(-c2c(C)sc(NC(=O)c3ccnn3C)c2C#N)cc1`, the inhibition is 69.5% (active).
The figure for `COc1ccc(CNC(=O)C2(CC3CC(c4ccccc4)=NO3)CCN(C(=O)c3cccc(O)c3)CC2)cc1` (stereo not given) is 5.15%; for `CCCNC(=O)c1ccc(N2CCC3(CC2)CC(c2cccc(Br)c2)=NO3)c(NC(=O)c2ccco2)c1` it is -1.47%; for `COC(=O)c1ccc(C(=O)Nc2cc(Cl)ccc2Cl)cc1NC(=O)c1ccccc1C` it is 2.78%.
`CCN1C(=O)[C@H]2[C@@H](c3ccc(SC4CCCCC4)c(OC)c3)N[C@@](Cc3ccccc3)(C(=O)OC)[C@H]2C1=O`: the inhibition is -1.26%.
The figure for `COc1ccc(/C=C(\C#N)C(=O)ONC2=NCCCCC2)cc1` is 2.96%; for `CCN1C(=O)[C@@H]2[C@@H](c3ccc(-c4ccccc4)cc3)N3CCCC[C@@]3(C(=O)OC)[C@@H]2C1=O` it is -2.21%; for `CCS(=O)(=O)Nc1cc(C(=O)OC)ccc1C(=O)OC` it is 4.57%.
Regarding `CCCN(CCC)CCNC(=O)c1cc2c(C)nc3ccccc3c2o1`, the inhibition is 0.401%.
As to `CCOC(=O)c1c(C)oc2cc(Sc3ccccc3)c(O)c(O)c12`, the inhibition was -4.55%.
As to `CC1CN(C(=S)Nc2ccc(Br)cc2Cl)CC(C)O1` (stereo not given), the inhibition is -3.05%.
On to `COc1ccc2c(c1)CCc1cn3ncc(C#N)c3nc1-2`, for which the inhibition is 10.6%.
`CCOC(=O)C1(Cc2cccc(OC)c2)CCN(C(C)COC)CC1` (stereo not given): the inhibition is 7.78%.
For `CSc1sc(C)cc1C1C(C#N)=C(N)N(c2cccnc2)C2=C1C(=O)CCC2` (stereo not given), the inhibition is 18.2% (active).
`O=C(N/N=C/c1cc(Br)c(O)c([N+](=O)[O-])c1)C(O)(c1ccccc1)c1ccccc1`: the inhibition is -0.0435%.
As for `N#CC1=C(N)OC2=C(C(=O)CCC2)C1C1CC=CCC1` (stereo not given), the inhibition is -2.87%.
`CCC(C)N(C(=O)COC(=O)c1nc(Cl)ccc1Cl)C1CCS(=O)(=O)C1` (stereo not given): the inhibition was 7.73%.
The figure for `Cc1ccc(NC(=O)COc2ccc(/C=C3/NC(=O)NC3=O)cc2)cc1` is -1.54%; for `O=C(N/N=C/c1ccccn1)c1ccc(S(=O)(=O)N2CCCCCC2)cc1` it is 3.77%.
On to `COc1ccc(C(=O)C[n+]2ccc(C)cc2)cc1`, for which the inhibition is 6.13%.
In the case of `CC(C)C1C2=C(CC(C)(C)CC2=O)ON1c1ccccc1` (stereo not given), the inhibition was 26.1% (active).
`COc1cc(C(=O)NCC(=O)N2CC=C(c3ccccc3)CC2)cc(OC)c1OC`: the inhibition is 0.563%.
The figure for `CCOC(=O)c1cc2cc3ccccc3cc2oc1=O` is 3.3%; for `CC(=O)c1c(C)[nH]c(C(=O)COC(=O)CCOc2ccc(C)cc2)c1C` it is 6.12%; for `CCN1C(=O)/C(=C2/Sc3ccccc3N2CCCS(=O)(=O)O)SC1=S` it is 43.1% (active) and 55.8% (active).
The figure for `COc1cccc(N2CC(NC(=O)c3ccc4ccccc4c3)CC2=O)c1` (stereo not given) is -1.06%; for `CN(C)/C=C1\C=C(c2ccccc2)OC1=O` it is -3.27%.
As to `Cc1cccn2c(=O)c3cc(C(=O)N4COCC4(C)C)n(C)c3nc12`, the inhibition is -4.28%.
The figure for `Cc1sc(NC(=O)c2ccc3ncsc3c2)c(C(N)=O)c1C` is 7.92%; for `O=C1CCc2cc(S(=O)(=O)Nc3ccc(C(F)(F)F)cc3)cc3c2N1CC3` it is -3.26%; for `CCOC(=O)C1=C(N)N(c2ccc(C)cc2)C2=C(C(=O)CCC2)C1c1cccs1` (stereo not given) it is 1.06%.
The figure for `Cc1ccc(C(=O)N2CCN(C(=O)N3CCOCC3)CC2)cc1` is -2.03%; for `COc1ccccc1N1N=C(c2cccs2)CC1c1ccccc1` (stereo not given) it is -0.43%; for `CC(=O)c1cc(C#N)c(N2CC(C)OC(C)C2)nc1C` (stereo not given) it is 25.3% (active).
For `CCOC(=O)c1cc2c(ccn2C)n1CC(=O)N1CCC(C)CC1`, the inhibition is 24.7% (active).
On to `N#CC1=C(N)Oc2c(sc3ccccc23)C1c1ccco1` (stereo not given), for which the inhibition is 54.7% (active).
Consider `Cc1nn(CC(=O)Nc2ccc(F)cc2)c(=O)c2ccccc12`, for which the inhibition was 0.000866%.
On to `Cc1nc(Nc2ccc3c(c2)OCCO3)c2nnn(Cc3ccccc3Cl)c2n1`, for which the inhibition is 3.56%.
For the compound `CCCc1nnc(NC(=O)c2cc(OC)cc(OC)c2)s1`, the inhibition is 162% (active).
For `CC(C)(C)c1ccc(C(=O)NCCC(=O)NCc2ccco2)cc1`, the inhibition is 1.67%.
For `Cc1cc(C)c2nc3nc(C)cc(C)c3c(N)c2c1`, the inhibition is 123% (active).
Turning to `Cc1ccc(-n2c(=O)c(C#N)cc3c(=O)n4ccccc4nc32)cc1C`, the inhibition is 28% (active).
The figure for `COc1cc(OC)c(OC)cc1CN1CCN(C(=O)c2cccc3ccccc23)CC1` is 2.06%.
For the compound `COC(=O)c1sc(NC(=O)c2ccc(OC)cc2OC)nc1C`, the inhibition was -3.52%.
As for `Cc1ccccc1-c1nc(C#N)c(NCc2ccco2)o1`, the inhibition is -0.838%.
For the compound `Cc1cccn2c(=O)c3cc(C(=O)NCCN4CCOCC4)c(=N)n(Cc4cccnc4)c3nc12`, the inhibition is 167% (active).
The figure for `COCC1CCN(C(=O)c2ccc3oc(Cc4ccccc4)nc3c2)C1` (stereo not given) is 1.03%.
As to `CCN1C(=O)/C(=c2\s/c(=C3\Sc4ccccc4N3C)c(=O)n2C)N(C)C1=S`, the inhibition is 1.12%.
For `COc1ccc(CCNc2cc(N3CCN(C(=O)c4ccccc4OC)CC3)ccc2[N+](=O)[O-])cc1OC`, the inhibition was 3.89%.
Turning to `O=C(NCc1ccco1)c1cccn2c(=O)c3c4c(sc3nc12)CCCC4`, the inhibition is -9.38%.
For the compound `CCN(CC)c1nc(-c2ccccc2)cc(C(F)(F)F)c1C#N`, the inhibition is 25.9% (active).
On to `Cc1cc(C)c2c3c(sc2n1)C(c1ccccc1)C(C#N)=C(N)O3` (stereo not given), for which the inhibition is 14.9%.
On to `COc1ccc(NC(=O)C2COc3ccccc3O2)cc1` (stereo not given), for which the inhibition is 3.21%.
On to `O=C(COc1ccccc1)Nc1cc2c3c(c1)CC(=O)N3CCC2`, for which the inhibition is 0.812%.
The figure for `CCOc1ccc(C2C3=C(CCCC3=O)N(CC(=O)O)C3=C2C(=O)CCC3)cc1` is 63.4% (active).
As for `COCCNc1ncnc2c1nc1n2CCCC1`, the inhibition was -7.47%.
Consider `CCN1CCN(C(=O)N(Cc2ccc(Cl)cc2)S(=O)(=O)c2ccc(C)cc2)CC1`, for which the inhibition is 9.84%.
Consider `COc1ccc(C2CC(c3cccs3)=NN2c2ccccc2)cc1` (stereo not given), for which the inhibition is 2.04%.
`Cc1csc(NC(=O)CSc2nc(=O)cc(N)n2-c2ccc(F)cc2)n1`: the inhibition was 1.41%.
Regarding `CCOC(=O)C1=C(O)/C(=C/c2cc(C)n(-c3ccccc3)c2C)N=C1C`, the inhibition was 3.69%.
The figure for `O=C(COC(=O)Cn1[nH]c(=O)c2ccccc2c1=O)Nc1c(Cl)cccc1C(F)(F)F` is 0.554%.

The values are drawn from PubChem BioAssay AID2216 (Broad Institute, 2009).
